Shown is part of a subset that was picked to be rich in hits.
CD40 NFkB inh: CD40 pathway inhibition in BL2 cells | BL2 NF-kB luciferase reporter, CD40L-induced, 4 h | inhibition, % at 10 µM | actives 0.94% (n = 83,000) | AID 1053188;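 active = mean inhibition of at least 50% with a set share of replicates also reaching that level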;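 also: 0% = neutral control wells and 100% = IKK inhibitor VII at 50 µM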
Starred values were filed as active, the others as inactive; ! = repeats disagree; [ ] = dose if it differs, or a comment.

SMILES	CD40 NFkB inh
O=C(c1cccnc1)N1C[C@H]2[C@@H](c3ccccc31)[C@H](CO)N2CC1CCCCC1	1[25 µM]
CCCNC(=O)N1[C@@H]2CNC[C@H]1C2c1ccc(-c2cccnc2)cc1 (stereo partly drawn)	-2[25 µM]
Cc1ccc(-c2ccc([C@H]3[C@@H](CO)N4CCCCN(S(=O)(=O)c5ccccc5C)C[C@H]34)cc2)cc1	16
COc1ccc(OC(=O)N(C)C[C@H]2OCc3ccccc3-c3ccccc3C(=O)N([C@H](C)CO)C[C@H]2C)cc1	3
C[C@@H]1CN(C)C(=O)Cc2cc(N)ccc2O[C@@H]1CN(C)S(C)(=O)=O	-1
COc1ccc(-c2onc(C)c2-c2ccc(C(=O)OC(C)C)o2)c(O)c1	34*
CO[C@@H]1CN(C)C(=O)c2cc(NS(=O)(=O)c3ccc(Cl)cc3)ccc2OC[C@@H](C)N(C(=O)NC(C)C)C[C@@H]1C	-4[25 µM]
C[C@@H]1CN([C@H](C)CO)C(=O)c2c(c3ccccc3n2C)-c2ccccc2CO[C@@H]1CN(C)C(=O)c1cc(Cl)cc(Cl)c1	60*[25 µM]
CNC(=O)C1OC(n2cnc3c(NCc4cccc(I)c4)ncnc32)C(O)C1O (stereo not drawn)	-5[25 µM]
O=C(CCN1CCCCC1)NCC[C@@H]1CC[C@H](NC(=O)C2CCCCC2)[C@H](CO)O1	1
C[C@@H]1CN(C)C(=O)Cc2cc([N+](=O)[O-])ccc2O[C@@H]1CN(C)C(=O)OC(C)(C)C	-3
CC1Cc2ccccc2N1C(=O)c1cnc2n(c1=O)CCS2 (stereo not drawn)	1
C[C@H](CO)N1C[C@H](C)[C@@H](CN(C)Cc2ccncc2)Oc2ccc(NS(=O)(=O)c3ccc(F)cc3)cc2CC1=O	0[25 µM]
O=C(Cc1ccncc1)Nc1ccc2c(c1)[C@@H]1C[C@@H](CC(=O)NC3CCCC3)O[C@H](CO)[C@@H]1O2	15
CC(C)=NNc1ncnc2nc[nH]c12	-17
O=C(CN1CCCC1)N1c2ccccc2C=Cc2ccccc21	11
COc1ccccc1NC(=O)N(C)C[C@@H]1OCc2ccccc2-c2c(n(C)c3ccccc23)C(=O)N([C@H](C)CO)C[C@H]1C	6
C[C@@H]1CN([C@H](C)CO)C(=O)c2cccc(NS(=O)(=O)c3ccc(Cl)cc3)c2O[C@H]1CN(C)S(=O)(=O)c1cccs1	11
O=[N+]([O-])c1ccc(O)c(Nc2ncnc3ccccc23)c1	0
COc1cc(C=NOC(=O)Nc2ccccc2)cc(OC)c1OC	-26
CC(C)NC(=O)Nc1ccc2c(c1)C(=O)N(C)C[C@H](C)[C@@H](CN(C)C(=O)OC(C)(C)C)O2	15
Cc1cc(C(=O)N2CCN(c3ncccn3)CC2)c(C)o1	-6
COc1cccc2sc(N3CCN(C(=O)c4ccc([N+](=O)[O-])o4)CC3)nc12	76*
Cc1nc(NCc2ccco2)c2c(C)c(C)sc2n1	49*
COc1ccc(S(=O)(=O)Nc2ccc3c(c2)C(=O)N([C@H](C)CO)C[C@H](C)[C@H](CN(C)S(=O)(=O)c2ccc(Cl)cc2)OCCCC[C@H](C)O3)cc1	10[25 µM]
SMILES	CD40 NFkB inh
COC(=O)Nc1nc2ccc(Br)cc2s1	-9
COc1cccc2sc(N3CCN(c4nc5ccccc5s4)CC3)nc12	5
CC(C)C#Cc1ccc([C@H]2[C@H]3CN(Cc4ccccn4)CCCCN3[C@H]2CO)cc1	8[25 µM]
COc1cccc(NC(=O)/C=C/c2ccc(Cl)cc2)c1	16[25 µM]
CCS(=O)(=O)N1[C@H](C#N)[C@@H](c2ccc(C#Cc3ccccc3F)cc2)[C@H]1CO	-13[25 µM]
O=C([C@H]1[C@H](CO)[C@H]2Cn3c(cccc3=O)[C@H]2N1Cc1ccccc1Cl)N1CCOCC1	-2[25 µM]
N#C[C@H]1[C@H](c2ccccc2)[C@@H](CO)N1C(=O)c1ccc2c(c1)OCO2	-3[25 µM]
COc1ccc(C(=O)/C=C/C(=O)N(CC(=O)NCCC(C)C)Cc2cccs2)c(O)c1	90*
COc1ccc(-c2ccc3c(c2)[C@H]2[C@H](CCN2C(=O)C2CC2)[C@H](CO)N3C)cc1	-5
O=C1C=CC2C3C(=O)N(c4ccccc4)C(=O)C3C1N2Cc1ccccc1 (stereo not drawn)	100*
O=C(Nc1ccc2c(c1)OCCO2)c1ccccn1	78*
C[C@H]1CN(C)C(=O)Cc2ccccc2O[C@H]1CN(C)C(=O)OC(C)(C)C	16
Cc1ccc(-n2cnnn2)c2cccnc12	2
c1cnc2c(c1)ccc1cccnc12	-5
Clc1nc(CN2CCCCC2)nc2sc3c(c12)CCCC3	55*
CC(=O)Nc1ccc2oc(-c3ccccc3)nc2c1	-2
C[C@@H]1COCn2nncc2CC[C@@H](Cc2ccccc2)C(=O)N1	-1
O=C(c1nnsc1S(=O)(=O)c1ccc(Cl)cc1)N1CCOCC1	97*
C[C@@H]1CCCCO[C@H](CN(C)Cc2ccc(C(F)(F)F)cc2)[C@H](C)CN([C@@H](C)CO)C(=O)c2cc(NS(=O)(=O)c3ccc(Cl)cc3)ccc2O1	31
O=C(CCNC(=O)c1ccccc1Cl)Nc1nc2ccccc2[nH]1	-11
COc1cccc(S(=O)(=O)Nc2ccc3c(c2)[C@H]2C[C@H](CC(=O)NCc4ccccc4F)O[C@@H](CO)[C@H]2O3)c1	-6[25 µM]
CCCCCCCCCCCC1C(=O)C(=O)CC(=O)C1=O	0[25 µM]
CC(C)NC(=O)Nc1cccc2c1O[C@@H](CN(C)S(C)(=O)=O)[C@@H](C)CN(C)C2=O	-44
C[C@@H]1CN([C@@H](C)CO)C(=O)Cc2cc(NC(=O)Cc3cn(C)c4ccccc34)ccc2O[C@@H]1CN(C)C(=O)Nc1ccccc1	-3
C[C@H](CO)N1C[C@H](C)[C@H](CN(C)Cc2ccc(Oc3ccccc3)cc2)OCc2ccccc2-c2ccccc2C1=O	57*[25 µM]
SMILES	CD40 NFkB inh
CCCCn1c(NC(=O)c2ccc(Br)o2)c(S(=O)(=O)c2ccccc2)c2nc3ccccc3nc21	66*
O=C(NCC[C@H]1CC[C@@H](NC(=O)c2ccccc2F)[C@@H](CO)O1)c1cnccn1	-1[25 µM]
Cc1cc(NC(=O)c2ccc(F)cc2)no1	-21
Cc1cc(C=O)c(C)c2c1[nH]c1ccccc12	10
COc1ccc2c3c([nH]c2c1)[C@H](CO)N(Cc1ccccc1)CC31CN(C(=O)Nc2cccc(F)c2)C1	12[25 µM]
COc1cc(/C=C/c2ccc(OC)cc2OC)cc(OC)c1	-22[25 µM]
Cc1ccccc1-c1ccccc1[C@@H]1[C@H](C#N)N(C(=O)c2ccccc2)[C@H]1CO	17[25 µM]
COC(=O)c1cccc(NC(=O)/C=C/c2cccc([N+](=O)[O-])c2)c1	-30
N#C[C@H]1[C@H](c2ccccc2C2=CCCCC2)[C@@H](CO)N1S(=O)(=O)c1ccccc1	60*[25 µM]
N#C[C@H]1[C@H](c2ccc(C#Cc3ccc(F)cc3)cc2)[C@H](CO)N1C(=O)C1CC1	-26
O=C(c1ccc(Cl)c(Cl)c1)N1CCC(O)(CN2CCOCC2)CC1	6
C[C@@H]1CN([C@@H](C)CO)C(=O)c2ccccc2-c2ccccc2CO[C@H]1CN(C)S(=O)(=O)c1ccc(F)cc1	-8
S=C(N/N=C1\CCc2ccccc21)NC1CCCCC1	62*
Cc1ccc(-c2cc(C(=O)NCC3(N(C)C)CCCCC3)c3ccccc3n2)o1	0
